In PMC5700166:
Substitutions are numbered along the chain they refer to.

Legend:
Assay in all cases: protein-binding microarray (PBM); PBM: ~300 nM protein, 6 mM HEPES pH 7.8, 80 mM KCl, 0.5 mM EDTA, 0.5 mM EGTA, 6% glycerol, 35 ng/ul poly-dIdC, 1% milk, 1 h, room temperature; Ap Aiptasia and Nv Nematostella (sea anemones) / Co Capsaspora / Aq Amphimedon (sponge) / Dm Drosophila / Hu human; RHD is the Rel homology domain; high values mean tight binding
Details in all cases: dsDNA, one strand shown
GST-Ap-NF-kB RHD = molecular target: T1, GST-Ap-NF-kB RHD (Exaiptasia pallida (Aiptasia), UniProt A0A913YAJ5 2-422)
T1 sequence: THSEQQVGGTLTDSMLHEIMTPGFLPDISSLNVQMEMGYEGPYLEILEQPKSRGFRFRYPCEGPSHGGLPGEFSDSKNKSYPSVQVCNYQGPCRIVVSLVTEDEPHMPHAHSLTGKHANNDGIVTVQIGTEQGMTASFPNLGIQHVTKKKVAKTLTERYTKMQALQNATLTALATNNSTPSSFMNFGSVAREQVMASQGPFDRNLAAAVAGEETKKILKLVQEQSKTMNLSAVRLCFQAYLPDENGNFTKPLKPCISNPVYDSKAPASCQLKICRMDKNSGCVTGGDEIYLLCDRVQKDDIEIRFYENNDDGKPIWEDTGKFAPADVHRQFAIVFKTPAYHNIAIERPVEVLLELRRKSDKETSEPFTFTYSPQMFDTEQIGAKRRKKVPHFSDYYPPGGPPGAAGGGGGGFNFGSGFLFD

[1] = molecular target: T2, GST-Nv-NF-kB (Cys allele) (Nematostella vectensis, UniProt E5G601 2-411)
T2 sequence: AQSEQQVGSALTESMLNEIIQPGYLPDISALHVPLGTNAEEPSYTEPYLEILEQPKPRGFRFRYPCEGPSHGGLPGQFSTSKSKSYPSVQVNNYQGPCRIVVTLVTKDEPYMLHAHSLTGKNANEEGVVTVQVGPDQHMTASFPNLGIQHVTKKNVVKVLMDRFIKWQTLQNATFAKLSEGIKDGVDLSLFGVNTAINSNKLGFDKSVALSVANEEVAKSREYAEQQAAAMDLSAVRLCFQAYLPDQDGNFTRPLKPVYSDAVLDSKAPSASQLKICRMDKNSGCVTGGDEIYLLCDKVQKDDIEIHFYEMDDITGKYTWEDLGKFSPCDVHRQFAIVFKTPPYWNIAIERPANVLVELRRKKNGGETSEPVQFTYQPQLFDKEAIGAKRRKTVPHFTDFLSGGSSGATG

[2] = molecular target: T3, GST-Nv-NF-kB (Ser allele) (Nematostella vectensis, UniProt A7UNT2 2-411)
T3 sequence: T2 sequence with Q21R, C66S, S207N, E215Q, V217A, E225K, A268E, D399E

GST-Co-NF-kB = molecular target: T4, GST-Co-NF-kB (Capsaspora owczarzaki, UniProt F1ARL5 200-546)
T4 sequence: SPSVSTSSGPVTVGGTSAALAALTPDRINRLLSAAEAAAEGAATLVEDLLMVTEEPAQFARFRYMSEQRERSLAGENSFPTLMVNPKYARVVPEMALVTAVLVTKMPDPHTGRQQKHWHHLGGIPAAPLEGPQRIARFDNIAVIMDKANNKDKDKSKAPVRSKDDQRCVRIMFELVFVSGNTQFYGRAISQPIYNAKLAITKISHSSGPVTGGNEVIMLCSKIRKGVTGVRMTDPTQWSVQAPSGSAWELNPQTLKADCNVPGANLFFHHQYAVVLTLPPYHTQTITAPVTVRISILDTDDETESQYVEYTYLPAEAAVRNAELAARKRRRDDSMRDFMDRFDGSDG

GST-Dm-Relish = molecular target: T5, GST-Dm-Relish (Drosophila melanogaster, UniProt Q94527 99-473)
T5 sequence: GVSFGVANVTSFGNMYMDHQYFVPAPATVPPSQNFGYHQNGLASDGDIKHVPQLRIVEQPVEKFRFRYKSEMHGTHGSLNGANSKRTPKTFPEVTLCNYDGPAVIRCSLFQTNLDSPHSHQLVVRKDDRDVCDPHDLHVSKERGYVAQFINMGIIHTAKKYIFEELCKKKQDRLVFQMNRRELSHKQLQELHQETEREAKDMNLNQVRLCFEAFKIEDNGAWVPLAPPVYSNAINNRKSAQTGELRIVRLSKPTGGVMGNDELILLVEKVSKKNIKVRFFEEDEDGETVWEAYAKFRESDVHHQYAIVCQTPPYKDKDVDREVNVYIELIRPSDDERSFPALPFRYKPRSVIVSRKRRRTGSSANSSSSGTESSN

GST-Aq-NF-kB = molecular target: T6, GST-Aq-NF-kB (Amphimedon queenslandica, UniProt A9Y5G7 2-389)
T6 sequence: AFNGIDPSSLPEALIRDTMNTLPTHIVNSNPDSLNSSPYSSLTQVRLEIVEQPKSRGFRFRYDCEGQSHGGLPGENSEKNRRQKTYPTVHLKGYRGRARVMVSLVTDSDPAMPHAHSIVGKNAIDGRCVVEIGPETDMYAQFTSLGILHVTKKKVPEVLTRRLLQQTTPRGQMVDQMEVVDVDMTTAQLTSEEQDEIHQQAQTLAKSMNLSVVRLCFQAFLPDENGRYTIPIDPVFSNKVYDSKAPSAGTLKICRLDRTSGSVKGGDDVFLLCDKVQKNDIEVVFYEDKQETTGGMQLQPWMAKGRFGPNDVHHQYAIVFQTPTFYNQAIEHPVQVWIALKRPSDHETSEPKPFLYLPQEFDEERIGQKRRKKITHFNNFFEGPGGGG

GST-Hu-p50 = GST-Hu-p50 (Homo sapiens, UniProt P19838 7-356)
Chain of GST-Hu-p50 (P19838 7-356): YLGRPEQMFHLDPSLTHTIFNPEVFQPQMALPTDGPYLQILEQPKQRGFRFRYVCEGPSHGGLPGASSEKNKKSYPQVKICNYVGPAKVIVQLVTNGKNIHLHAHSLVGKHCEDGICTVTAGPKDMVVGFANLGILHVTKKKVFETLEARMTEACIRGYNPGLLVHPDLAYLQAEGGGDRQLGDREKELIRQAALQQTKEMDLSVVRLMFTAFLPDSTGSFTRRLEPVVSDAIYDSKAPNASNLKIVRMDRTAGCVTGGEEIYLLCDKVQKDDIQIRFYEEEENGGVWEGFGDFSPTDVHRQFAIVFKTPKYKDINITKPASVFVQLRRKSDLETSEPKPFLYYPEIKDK

| Sequence | binding signal (GST-Ap-NF-kB RHD) | binding signal [1] | binding signal [2] | binding signal (GST-Co-NF-kB) | binding signal (GST-Dm-Relish) | binding signal (GST-Aq-NF-kB) | binding signal (GST-Hu-p50) |
| --- | --- | --- | --- | --- | --- | --- | --- |
| CCGATTAACATCAGGGGGATTTATGATGTTAATCGGGTCTTGATTCGCTTGACGCTGCTG | 8.91 z-score | 9.22 z-score | 10 z-score | 6.7 z-score | 8.87 z-score | 7.3 z-score | 7.42 z-score |
| CCGATTAACATCAGGGAAAGCACTGATGTTAATCGGGTCTTGATTCGCTTGACGCTGCTG | 3.61 z-score | 4.73 z-score | 3.86 z-score | 2.69 z-score | 6.76 z-score | 6.5 z-score | 3.98 z-score |
| CCGATTAACATCAAACTTCCCCTTGATGTTAATCGGGTCTTGATTCGCTTGACGCTGCTG | 6.88 z-score | 9.28 z-score | 9.81 z-score | 5.46 z-score | 7.55 z-score | 7.66 z-score | 6.98 z-score |
| CCGATTAACATCAGGGAAGTACCTGATGTTAATCGGGTCTTGATTCGCTTGACGCTGCTG | 6.67 z-score | 7.36 z-score | 8.68 z-score | 1.93 z-score | 9.88 z-score | 7.45 z-score | 5.92 z-score |
| CCGATTAACATCAGGGTTTCCCATGATGTTAATCGGGTCTTGATTCGCTTGACGCTGCTG | 3.12 z-score | 3.27 z-score | 2.81 z-score | 2.84 z-score | 8.13 z-score | 4.6 z-score | 2.14 z-score |
| CCGATTAACATCAAAATTCCCGCTGATGTTAATCGGGTCTTGATTCGCTTGACGCTGCTG | 4.49 z-score | 5.99 z-score | 5.62 z-score | 5.23 z-score | 5.76 z-score | 5.51 z-score | 4.41 z-score |
| CCGATTAACATCACCACCCCCCCTGATGTTAATCGGGTCTTGATTCGCTTGACGCTGCTG | 4.06 z-score | 3.75 z-score | 3.44 z-score | 3.56 z-score | 4.58 z-score | 3.75 z-score | 4.06 z-score |
| CCGATTAACATCAAGTTTTCCCCTGATGTTAATCGGGTCTTGATTCGCTTGACGCTGCTG | 8.03 z-score | 8.76 z-score | 11.2 z-score | 10.3 z-score | 6.09 z-score | 6.59 z-score | 6.59 z-score |
| CCGATTAACATCAGGGGTACCCCTGATGTTAATCGGGTCTTGATTCGCTTGACGCTGCTG | 7.75 z-score | 3.69 z-score | 2.78 z-score | 6.06 z-score | 5.81 z-score | 6.3 z-score | 3.73 z-score |
| CCGATTAACATCAGATTCCCCCCTGATGTTAATCGGGTCTTGATTCGCTTGACGCTGCTG | 8.5 z-score | 7.01 z-score | 8.24 z-score | 10 z-score | 6.72 z-score | 6.38 z-score | 7.1 z-score |
| CCGATTAACATCAAATTTCCCCCTGATGTTAATCGGGTCTTGATTCGCTTGACGCTGCTG | 9.03 z-score | 9.93 z-score | 12.8 z-score | 12.3 z-score | 7.24 z-score | 7.79 z-score | 7.66 z-score |
| CCGATTAACATCAAAAAGTCCCTTGATGTTAATCGGGTCTTGATTCGCTTGACGCTGCTG | 7.48 z-score | 10.3 z-score | 9.76 z-score | 1.63 z-score | 8.86 z-score | 8.25 z-score | 6.97 z-score |
| CCGATTAACATCAGGGGATCCCCTGATGTTAATCGGGTCTTGATTCGCTTGACGCTGCTG | 14.6 z-score | 11.6 z-score | 12.1 z-score | 7.53 z-score | 10.8 z-score | 11.3 z-score | 7.87 z-score |
| CCGATTAACATCACTTATCCCCCTGATGTTAATCGGGTCTTGATTCGCTTGACGCTGCTG | 4.81 z-score | 3.72 z-score | 4.72 z-score | 6.68 z-score | 2.71 z-score | 3.72 z-score | 4.19 z-score |
| CCGATTAACATCAGGGATATCCCTGATGTTAATCGGGTCTTGATTCGCTTGACGCTGCTG | 6.62 z-score | 6.52 z-score | 4.4 z-score | 3.18 z-score | 7.32 z-score | 7.89 z-score | 3.87 z-score |
| CCGATTAACATCAGGGGGCTTTATGATGTTAATCGGGTCTTGATTCGCTTGACGCTGCTG | 5.16 z-score | 5.53 z-score | 4.34 z-score | 1.85 z-score | 6.23 z-score | 5.44 z-score | 5.71 z-score |
| CCGATTAACATCAGGGGAAACACTGATGTTAATCGGGTCTTGATTCGCTTGACGCTGCTG | 6.4 z-score | 8.15 z-score | 9.65 z-score | 7.63 z-score | 9.02 z-score | 7 z-score | 6.08 z-score |
